# Compound activity from PubChem.
# An excerpt weighted towards active compounds, which were near 7.5% of everything screened.
# FLuc modulator – firefly luciferase modulation, counter-screen for miR-21 project; purified FLuc, Km substrates, luminescence inhibition; AID 588342; Potency, µM (highest dose often 57.5 µM), for the others: at the highest dose activity change, negative = inhibition, usual class: inhibitors; actives 6.9% (n = 360,000);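 further: plate controls were vehicle for no effect and reference inhibitor for full effect; nearly all actives have a fitted effect of over 55% in size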
# Target sequence (P08659 whole entry, looked up): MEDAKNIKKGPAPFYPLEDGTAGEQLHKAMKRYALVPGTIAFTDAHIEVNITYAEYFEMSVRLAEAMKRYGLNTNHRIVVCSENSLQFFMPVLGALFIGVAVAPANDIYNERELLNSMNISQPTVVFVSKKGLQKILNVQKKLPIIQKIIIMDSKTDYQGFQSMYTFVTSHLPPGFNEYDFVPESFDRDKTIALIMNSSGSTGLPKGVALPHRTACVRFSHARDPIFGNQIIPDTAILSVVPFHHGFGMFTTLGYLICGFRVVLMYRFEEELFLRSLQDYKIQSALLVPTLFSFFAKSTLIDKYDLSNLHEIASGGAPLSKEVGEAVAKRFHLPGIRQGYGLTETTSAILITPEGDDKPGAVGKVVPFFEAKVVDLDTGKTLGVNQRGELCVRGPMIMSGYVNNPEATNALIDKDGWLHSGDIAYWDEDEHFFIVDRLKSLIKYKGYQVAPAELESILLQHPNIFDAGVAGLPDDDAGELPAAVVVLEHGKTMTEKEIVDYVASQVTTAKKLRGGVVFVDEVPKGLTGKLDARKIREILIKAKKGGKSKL
#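 Purified P. pyralis luciferase (10nM final) with 10uM D-luciferin and 10uM ATP (Km levels) in 50mM Tris acetate pH 7.5, 10mM Mg acetate, 0.01% Tween-20, 0.05% BSA; qHTS 6-point titration, ~60 µM downward; luminescence read.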
# SMN2 splice enh – increases expression of the SMN2 splice variant | actives 2.8% (n = 210,000) | Potency, µM (highest dose often 46.1 µM), without a hit: top-dose activity change, positive = activation, most hits filed as activators | HEK293 SMN2-luciferase splicing reporter, luminescence, 30-36 h; further: % of control where 0% means no effect; nearly all actives have a fitted effect of over 55% in size
#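 HEK293 cells carry an SMN2 minigene-luciferase reporter in which exon 7 inclusion puts luciferase in frame. Cells were seeded at 2000 cells/well, attached for 10-12 hours, then exposed to compounds for 30-36 hours at 37C before ONE-Glo luminescence.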
# ELG1 genotoxic – genotoxicity induction in ELG1-luciferase HEK293T cells; HEK293T ELG1-luciferase reporter, luminescence, 16 h; Potency, µM (titrated, usually from 46 µM), for the others: at the highest dose activity change, positive = activation, hits mostly activators; actives 1.3% (n = 330,000); further: % of control where 0% means no effect; nearly all actives have a fitted effect of over 60% in size
#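 Genotoxic stress is detected as increased luminescence from luciferase-tagged ELG1 in HEK293T cells, measured with ONE-Glo after a 16 hr treatment at 37 °C.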
# NPC1 prom act – activators of NPC1 promoter; Huh7 NPC1 promoter luciferase reporter, 24 h; Potency, µM (doses to about 9.22 µM), for the others: at the highest dose activation, actives largely listed as activators; actives 2.4% (n = 320,000); AID 485313; further: % of control where 0% means no effect; nearly all actives have a fitted effect of over 60% in size
#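 Quantitative HTS used a cell-based reporter: Huh7 cells stably bearing the NPC1 promoter upstream of luciferase were treated with compounds for 24 h, and promoter activation was read as luminescence.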
# Rab9 prom act – Rab9 promoter activation; Potency, µM (titrated, usually from 9.22 µM), for the others: top-dose activation, negative = inhibition, usual class: activators; actives 2.8% (n = 320,000); Huh7 Rab9 promoter-luciferase reporter, luminescence, 24 h; AID 485297; further: % of control where 0% means no effect; nearly all actives have a fitted effect of over 60% in size
#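 Cell-based reporter: Huh7 stable for Rab9 promoter-driven luciferase, plated in reduced-serum medium with 10% FBS at 1500 cells/well, compound-treated 24 h at 37 °C, luminescence read after 10 min reagent.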
# Luc counter – counter-screen: inhibitors of Kinase-Glo firefly luciferase | Kinase-Glo luciferase, ATP luminescence, 8 min | Potency, µM (titrated, usually from 38.3 µM), without a hit: at the top dose activity change, negative = inhibition, usual class: inhibitors | actives 0.28% (n = 200,000); further: on the % scale 0 is the no-effect control and ±100 the full control effect; nearly all actives have a fitted effect of over 60% in size
#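 Compound is pinned into ATP-containing buffer (10 uM ATP, imidazole pH 7.2, 7 mM MgCl2). Kinase-Glo luciferase reagent is then added. Light output is recorded following an 8-min room-temperature incubation.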
# Active calls of the source: *; ? = inconclusive; . = not tested or not shown; [ ] = dose if it differs, or a comment. The call rests on the fitted dose curve; in most records, active means well fitted curve in the direction sought with a large enough effect; inconclusive means small, poorly fitted or top-dose-only effect, or another doubt; inactive means no such curve, though single readings can be large; an effect the other way counts as inactive or inconclusive. Potency means the concentration at half of the fitted maximal effect.
SMILES,FLuc modulator,SMN2 splice enh,ELG1 genotoxic,NPC1 prom act,Rab9 prom act,Luc counter
N#C[C@@H](N=Nc1ccccc1C(=O)O)C(N)=O,.,-9%[9.22 µM],.,.,.,-1%[7.66 µM]
O=C(NCCCN1CCOCC1)c1cc(-c2cccs2)on1,-9%,-11%,?,28%,?,-1%
COc1ccc(C(=O)/C=C/c2ccc(O)cc2)cc1,8.5µM*,.,7%,-3%,3%,.
O=C(CC1S/C(=N/N=C/c2cccnc2)NC1=O)Nc1ccccc1 (stereo not given),?,-3%,-11%,-4%,-2%,2%
Cc1cc(/C=N/NC(=O)c2cccc([N+](=O)[O-])c2)c(C)n1-c1ccccc1,1.7µM*,27%,?,0%,20%,-2%
CCOC(=O)c1c(C)[nH]c(C(=O)CSc2nccc(C)n2)c1C,?,8.9µM*,?,2.8µM*,2.8µM*,-1%
CN(C)c1ccc(/C=C/c2noc(-c3ccccc3O)n2)cc1,0.67µM*,-24%,.,.,.,.
O=C(/C=C/c1ccc(O)cc1)c1ccccc1,2.7µM*,.,?,3%,?,.
NS(=O)(=O)c1ccc(NC(=O)/C=C/c2ccccc2[N+](=O)[O-])cc1,4%,-9%,-2%,1%,0%,-3%
CCOC(=O)C1CCN(c2nc3ccccc3nc2C(C#N)C(=O)NCCc2ccccc2)CC1 (stereo not given),19µM*,-7%,27%,?,-3%,-1%
Cc1cccc(NC(=O)Nc2cc(C)cc(C)n2)c1,1.5µM*,5µM*,?,2.2µM*,1.3µM*,-3%
COc1cccc(-c2ccnc3c(-c4ccc(F)cc4)c(C)nn23)c1,8.5µM*,15%,.,.,.,.
O=C(O)CC1(CC(=O)Nc2ccc(F)c(Cl)c2)CCCCC1,-10%,.,-2%,-4%,-3%,.
COc1ccc(/C=N/NC(=O)c2cccc(C(=O)N/N=C/c3ccc(OC)cc3)n2)cc1,0.3µM*,.,?,15%,25%,.
CCC1(c2ccccc2)NC(=O)N(CC(=O)Nc2ccc(N3CCCC3)cc2C)C1=O (stereo not given),1%,.,-13%,-2%,-1%,.
Cc1nn2c(=O)cc(COC(=O)COc3ccccc3C)nc2s1,3%,.,.,.,.,.
COC(=O)C(C)Oc1ccc2cc(-c3ccccc3)c(=O)oc2c1 (stereo not given),24µM*,.,3%,-1%,-4%,.
Cc1ccc2c(C(=O)N3CCN(c4ccccc4)CC3)cc(-c3cccnc3)nc2c1C,-2%,10%,-3%,-7%,-6%,0%
CC1CCc2nc(NC(=O)c3ccc(N4C(=O)CCC4=O)cc3)sc2C1 (stereo not given),9.5µM*,.,-10%,4%,14%,.
O=C(CC1Sc2ccc(C(F)(F)F)cc2NC1=O)Nc1ccc(Cl)c(C(F)(F)F)c1 (stereo not given),3%,?,.,.,.,.
N/C(=N\OC(=O)c1cccs1)c1cccnc1,8.5µM*,.,?,1%,0%,.
Cc1cc(=S)n(-c2ccccc2)n1C,8%,-17%,16µM*,17%,25%,0%
Cc1ccccc1CNC(=O)c1ccc2[nH]c(C)c(C)c2c1,-16%,.,.,.,.,.
COc1ccc(OC)c(/C=N/NC(=O)c2cc3c(OC)cccc3[nH]2)c1,?,.,-4%,8%,3%,.
Cc1ccc(-c2csc(N/N=C/c3ccco3)n2)cc1,9.5µM*,26%,15%,?,?,-1%
SMILES,FLuc modulator,SMN2 splice enh,ELG1 genotoxic,NPC1 prom act,Rab9 prom act,Luc counter
CCOc1ccc(C(=O)NC(=S)Nc2ccccn2)cc1[N+](=O)[O-],-6%,-68%,0%,-2%,?,-1%
O=C(CC(=O)c1ccccc1)Nc1ccc2c(c1)OCCO2,6.7µM*,13µM*,?,2.5µM*,1.4µM*,-6%
COc1ccc2cc(CCNC(=O)c3ccco3)c(=O)[nH]c2c1,12µM*,.,10µM*,1.6µM*,1.4µM*,.
CC1=C(C(=O)Nc2ccc(Cl)cc2)C(c2cccs2)n2nc(SCc3cccc(C)c3)nc2N1 (stereo not given),-3%,2%,.,.,.,.
C/C(=N\OC(=O)c1ccc(Br)cc1)c1ccccn1,0.54µM*,0%,2%,-1%,-8%,?
Cc1ccc(/C=C2/CCc3c([nH]c4ccccc34)C2=O)cc1,0.76µM*,6.3µM*,?,0.5µM*,0.45µM*,-6%
c1ccc(N/N=C(\Cc2nc3ccccc3[nH]2)c2ccccc2)cc1,7.6µM*,13µM*,?,?,25%,0%
COc1ccc(C(=O)N2CCC3(CC2)CN(C(=O)Nc2cccc(C#N)c2)C3)cc1,.,-27%,.,.,.,0%
COC(=O)c1ccc(COc2ccc3c(C)c(C)c(=O)oc3c2C)o1,4.8µM*,16%,7%,?,?,-1%
Cc1ccc(-c2cc(C(=O)NC3=NCCS3)c3cc(Br)ccc3n2)o1,6µM*,5%,-6%,4%,10%,0%
C=CCNC(=O)c1ccc(-c2nc(-c3ccccc3)cs2)cc1,?,5.6µM*,14%,?,0.89µM*,2%
COCCN1Cc2cccc(C(=O)Nc3ccc(C)cc3C)c2C1=O,-3%,-1%,.,.,.,.
O=C(Nc1ccc(NC(=O)C2CC2)cc1)c1cccs1,13µM*,.,?,3.5µM*,1.3µM*,.
O=[N+]([O-])O[C@H]1CO[C@H]2[C@@H]1OC[C@H]2O,.,.,.,.,.,0%[39.9 µM]
COc1cccc2sc(Nc3nc(-c4cc5ccccc5oc4=O)cs3)nc12,?,-8%,6%,-26%,-19%,0%
COc1cccc(C2=CC(c3ccccc3F)n3ncc(C(=O)Nc4ccc(C)cc4)c3N2)c1 (stereo not given),-1%,.,.,.,.,.
Cc1nn2c(=O)cc(COC(=O)c3ccc(NC(=O)COc4ccc(C)c(C)c4)cc3)nc2s1,0%,.,.,.,.,.
Cc1cccc(NC(=O)C(=O)NCC(c2ccc3c(c2)OCO3)N2CCOCC2)c1C (stereo not given),-5%,.,.,.,.,.
Nc1sc(-c2ccccc2)c(Cc2ccccc2)c1C(=O)O,17µM*,-53%,1%,-5%,-1%,0%
CCc1cccc(C)c1NC(=S)NCc1ccc2[nH]c(C)cc2c1,3%,-11%,0%,-2%,-1%,0%
CCOC(=O)c1c(C)[nH]c(C)c1S(=O)(=O)N1CCN(c2cccc(C(F)(F)F)c2)CC1,-6%,.,.,.,.,.
Cc1cccc(NC(=O)Cc2ccc(-c3ccccc3)cc2)n1,?,.,-5%,-2%,3%,.
COc1ccc(C)cc1NS(=O)(=O)c1ccc2c(c1)N(C)CCO2,1%,.,-11%,-3%,-3%,.
CC(=O)Nc1cc(C)nn1-c1nc2ccccc2s1,?,126%,?,-2%,26%,-6%
Cc1ccc2oc(C(=O)Nc3ccc(S(=O)(=O)Nc4ncccn4)cc3)cc(=O)c2c1,-1%,19%,.,.,.,.
COc1cccc(NC(=O)CCNC(=O)N2CC(=O)Nc3ccccc32)c1,0%,.,3%,12%,14%,.
Cc1ccc(OCC(=O)NNC(=S)NC(=O)C(C)(C)C)c(Br)c1,27µM*,-47%,4%,1%,5%,3%
